From PubChem BioAssay (Tox21) come the findings set out here.

Inconclusive results are not listed. A call without a number means that no potency is given here. Calls of active or inactive are those of the source. Calls come from the whole dose curve; as a rule, active = well fitted cell-killing curve with a large enough effect in the repeat runs; inconclusive = weak or mixed curves, or effect the other way; inactive = flat fitted curve, though single readings scatter.
Potency is the fitted concentration of half-maximal effect.

The assay is described as follows: qHTS RealTime-Glo MT Cell Viability Assay in HEK293 cells - 24 hour (AID 1224886). Note: nearly all actives have a fitted effect of over 50% in size. The note with it: RealTime-Glo luminescence; series mostly up to 76.8 µM. An excerpt: National Center for Advancing Translational Sciences [NCATS]
NIH Chemical Genomics Center [NCGC]
U.S. Environmental Protection Agency [EPA]
National Institutes of Environmental Health Sciences [NIEHS]
National Toxicology Program [NTP]
U.S. Food and Drug Administration [FDA]
Measure of cell viability is critical in the cell-base assay. Analysis of cell viability is necessary for the characterization of cell responses to cytotoxic drugs and environmental stress. A RealTime-Glo MT Cell Viability Assay to monitor cell viability in real time of continues cell culture during 40 hours of compound treatment was used to screen Tox21 10K library compounds in Hek293 cells. The RealTime-Glo MT Cell Viability Assay is a nonlytic, homogeneous, bioluminescent method to measure cell viability in real time using a simple, plate-based method. The assay involves adding NanoLuc luciferase and a cell-permeant prosubstrate to cells in culture. Viable cells reduce the proprietary prosubstrate to generate a substrate for NanoLuc luciferase. This substrate diffuses from cells into the surrounding culture medium, where it is rapidly used by the NanoLuc Enzyme to produce a luminescent signal. The signal correlates with the number of viable cells, making the assay well suited for cytotoxicity studies.
Tox21 Assay Protocol Summary:
The mixture of Hek293 cell suspension and reagents were dispensed at 600cells/6 ul/well in 1536-well tissue culture treated black solid bottom plates using a Multidrop dispenser. After the assay plates were incubated at a 37 C/5% CO2 incubator for 5 hours, 23 nL of compounds dissolved in DMSO, positive and negative controls was transferred to the assay plate by a pintool work station. The plates were incubated at 37 C for 40 hours. The luminescence intensity were measured at 0h, 8h, 16h, 24h, 32h and 40h time points using ViewLux plate reader during compound treatment.
For orientation: In qHTS, concentration-response curves come from the screen itself.
For `CC(C)(O)C(=O)c1ccc(OCCO)cc1`, the Potency entry is “inactive”. Next, `Fc1ccccc1-c1ccccc1`: “inactive”; `CCn1c(=O)c2c(nc(/C=C/c3ccc(OC)c(OC)c3)n2C)n(CC)c1=O`: 1.69 µM (active).

Consider `CC(C)COC(=O)C(C)C`, for which the Potency entry is “inactive”. For `CC(=O)CCc1ccc(O)cc1`, the Potency entry is “inactive”. The value for `N[C@@H](CS)C(=O)O` was “inactive”; that for `CCCCC1CCCCC(=O)O1` (stereo not given) was “inactive”; that for `CC(C)CCCC(C)CCCC(C)CCCCC(C)CCCC(C)CCCC(C)C` (stereo not given) was “inactive”.

Consider `OC/C=C/c1ccccc1`, for which the Potency entry is “inactive”. In the case of `OCCN1C[C@H](O)[C@@H](O)[C@H](O)[C@H]1CO`, the Potency entry is “inactive”.

With `CCCCCCOC(=O)CC(CC(=O)OCCCCCC)(OC(=O)CCC)C(=O)OCCCCCC`, the Potency entry is “inactive”.

With `NC(=O)c1c(Cl)cccc1Cl`, the Potency entry is “inactive”. Next, `Cc1cc(C)c(NC(=O)CN(CC(=O)O)CC(=O)O)c(C)c1Br`: “inactive”; `Nc1cc(N)cc(C(=O)O)c1`: “inactive”; `CC1=CC(=O)CCC1`: “inactive”.

As to `O=C1OC(=O)c2cc([N+](=O)[O-])ccc21`, the Potency result is “inactive”. The value for `Nc1ccn(C2CO[C@H](CO)O2)c(=O)n1` (stereo not given in full) was “inactive”; that for `NCCN1CCNC1=O` was “inactive”.

Regarding `CC12CCC(CC1=O)C2(C)C` (stereo not given), the Potency entry is “inactive”. Next, `CC(C)c1ccc2oc3nc(N)c(C(=O)O)cc3c(=O)c2c1`: “inactive”. For `CC(=O)N[C@@H](CCC(N)=O)C(=O)O`, the Potency result is “inactive”. Next, `Nc1ccc2cc(S(=O)(=O)O)ccc2c1`: “inactive”. For `C(=C(c1ccccc1)c1ccccc1)c1ccccc1`, the Potency entry was “inactive”. Next, `C=C(C)[C@@H]1CCC2=CC(=O)C[C@@H](C)[C@]2(C)C1`: “inactive”; `NC(=O)c1ncn([C@@H]2O[C@H](CO)[C@@H](O)[C@H]2O)c1O`: “inactive”; `C=C(C)C(=O)NCCC[N+](C)(C)C`: “inactive”. As to `CC1=CCC2C(C1)C2(C)C` (stereo not given), the Potency entry is “inactive”.

Take `c1cc(CN2CCCCC2)cc(OCCCNc2nc3ccccc3s2)c1`: the Potency was 9.52 µM (active). With `c1ccc2cnncc2c1`, the Potency entry is “inactive”.

Turning to `O=C(O)c1ccc[n+]([O-])c1`, the Potency result was “inactive”. In the case of `CN(C)CCn1nnnc1SCC1=C(C(=O)O)N2C(=O)[C@@H](NC(=O)Cc3csc(N)n3)[C@H]2SC1`, the Potency entry was “inactive”. Consider `Cc1nccn1CC1CCc2c(c3ccccc3n2C)C1=O` (stereo not given), for which the Potency result was “inactive”. For `C=CCOCC(O)CS(=O)(=O)O` (stereo not given), the Potency result is “inactive”. The value for `C=C(C)[C@H]1CC=C(C)CC1` was “inactive”.

For `COC[C@H](c1ccc(C(F)(F)F)cc1)N1CCN(C2(C)CCN(C(=O)c3c(C)ncnc3C)CC2)C[C@H]1C`, the Potency result is “inactive”.

With `CCN(CC)C(=O)c1ccc(O)c(OC)c1`, the Potency result is “inactive”.

Consider `CCCCCN(CCCCC)C(=O)C(CCC(=O)O)NC(=O)c1ccc(Cl)c(Cl)c1` (stereo not given), for which the Potency result is “inactive”.

Turning to `CCCC(C)C(=O)O` (stereo not given), the Potency entry is “inactive”.

On to `Cc1ccc(N)cc1[N+](=O)[O-]`, for which the Potency entry is “inactive”.

In the case of `CC(C)CCCC(C)NCCC(C)C` (stereo not given), the Potency entry was “inactive”.
